# Assay results as given in PubChem BioAssay (NCATS).
# “And” between values parts separate entries of the source, which are not always exact repeats. Identical values can stand only once. Records with an inconclusive call do not appear. Where a call stands in place of a potency, no number is given. The source made the active and inactive calls. Unless noted, the call rests on the fitted dose curve.
# Assays:
# [1] = target: DNA dC->dU-editing enzyme APOBEC-3G (Homo sapiens) (UniProt Q9HC16); experiment: qHTS for inhibitors of Vif-A3G interactions: Validation (AID 588379; active means well fitted curve in the direction sought with a large enough effect; an effect the other way counts as inactive or inconclusive); details: Vif-A3G protein interaction assay; series mostly up to 46.1 µM
# DNA dC->dU-editing enzyme APOBEC-3G (Homo sapiens), sequence (Q9HC16 whole entry, looked up): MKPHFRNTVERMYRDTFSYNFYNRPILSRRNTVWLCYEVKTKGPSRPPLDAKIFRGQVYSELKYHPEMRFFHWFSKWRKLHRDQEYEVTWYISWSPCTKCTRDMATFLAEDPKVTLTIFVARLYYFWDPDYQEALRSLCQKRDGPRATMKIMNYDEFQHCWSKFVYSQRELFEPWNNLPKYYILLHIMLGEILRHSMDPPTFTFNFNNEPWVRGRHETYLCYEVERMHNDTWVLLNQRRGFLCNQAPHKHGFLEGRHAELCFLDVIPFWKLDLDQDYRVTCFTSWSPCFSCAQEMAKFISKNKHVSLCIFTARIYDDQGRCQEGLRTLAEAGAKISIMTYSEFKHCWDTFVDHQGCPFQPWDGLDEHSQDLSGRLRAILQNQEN
# Outline: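 Yellow fluorescence (Ex 488, Em 500-530) of Vif-coexpressing HeLa A3G-eYFP cells, scanned by Acumen cytometer, reports blocked A3G degradation. Cells plated at 700/well overnight at 37 deg C before compound addition, then a further overnight compound incubation at 37 deg C.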
# [2] = target: Estrogen receptor (Homo sapiens) (UniProt P03372); experiment: qHTS assay for small molecule agonists of estrogen receptor alpha signaling (AID 588514); details: ER-alpha-UAS-bla HEK293, beta-lactamase ratio, 18 h; series mostly up to 76.8 µM; further: nearly all actives have a fitted effect of over 70% in size; further: potency means the concentration at half of the fitted maximal effect
# Estrogen receptor (Homo sapiens), sequence (P03372 whole entry, looked up): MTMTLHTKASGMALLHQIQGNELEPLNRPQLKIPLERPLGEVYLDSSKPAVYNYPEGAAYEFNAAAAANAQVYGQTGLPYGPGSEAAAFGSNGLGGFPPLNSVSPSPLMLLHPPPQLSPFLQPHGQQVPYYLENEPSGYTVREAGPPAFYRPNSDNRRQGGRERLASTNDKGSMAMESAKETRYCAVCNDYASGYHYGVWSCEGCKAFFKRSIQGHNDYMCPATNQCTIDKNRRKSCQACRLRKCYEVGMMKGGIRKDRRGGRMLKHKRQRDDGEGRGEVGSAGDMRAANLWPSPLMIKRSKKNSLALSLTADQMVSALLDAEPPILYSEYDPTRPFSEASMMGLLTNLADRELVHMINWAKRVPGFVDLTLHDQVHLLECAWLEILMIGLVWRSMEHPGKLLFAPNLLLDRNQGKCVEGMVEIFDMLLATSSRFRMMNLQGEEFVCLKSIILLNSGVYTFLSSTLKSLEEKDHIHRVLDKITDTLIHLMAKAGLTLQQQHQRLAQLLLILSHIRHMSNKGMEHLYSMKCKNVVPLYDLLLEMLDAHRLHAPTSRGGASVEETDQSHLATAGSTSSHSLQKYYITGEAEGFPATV
# Outline: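 Fluorescence from CCF4 cleavage reports ER-alpha-driven beta-lactamase expression in HEK 293 cells treated 18 hrs at 37 C. Data normalized to 17-beta-estradiol (20 nM) and DMSO, fitted to Hill equation.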
# [3] = target: Glucocorticoid receptor (Homo sapiens) (UniProt P04150); experiment: qHTS assay for small molecule antagonists of glucocorticoid receptor signaling (AID 588533; active means well fitted inhibition curve with a large enough effect in the signal ratio, with a control signal flat, not every such curve was filed as active; the % refers to the signal ratio;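 further: cells stimulated with 2 nM dexamethasone as agonist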; further: potency means the concentration at half of the fitted maximal effect); details: HeLa MMTV-bla, GRE beta-lactamase ratio, antagonist mode, 18 h; series mostly up to 76.8 µM
# Glucocorticoid receptor (Homo sapiens), sequence (P04150 whole entry, looked up): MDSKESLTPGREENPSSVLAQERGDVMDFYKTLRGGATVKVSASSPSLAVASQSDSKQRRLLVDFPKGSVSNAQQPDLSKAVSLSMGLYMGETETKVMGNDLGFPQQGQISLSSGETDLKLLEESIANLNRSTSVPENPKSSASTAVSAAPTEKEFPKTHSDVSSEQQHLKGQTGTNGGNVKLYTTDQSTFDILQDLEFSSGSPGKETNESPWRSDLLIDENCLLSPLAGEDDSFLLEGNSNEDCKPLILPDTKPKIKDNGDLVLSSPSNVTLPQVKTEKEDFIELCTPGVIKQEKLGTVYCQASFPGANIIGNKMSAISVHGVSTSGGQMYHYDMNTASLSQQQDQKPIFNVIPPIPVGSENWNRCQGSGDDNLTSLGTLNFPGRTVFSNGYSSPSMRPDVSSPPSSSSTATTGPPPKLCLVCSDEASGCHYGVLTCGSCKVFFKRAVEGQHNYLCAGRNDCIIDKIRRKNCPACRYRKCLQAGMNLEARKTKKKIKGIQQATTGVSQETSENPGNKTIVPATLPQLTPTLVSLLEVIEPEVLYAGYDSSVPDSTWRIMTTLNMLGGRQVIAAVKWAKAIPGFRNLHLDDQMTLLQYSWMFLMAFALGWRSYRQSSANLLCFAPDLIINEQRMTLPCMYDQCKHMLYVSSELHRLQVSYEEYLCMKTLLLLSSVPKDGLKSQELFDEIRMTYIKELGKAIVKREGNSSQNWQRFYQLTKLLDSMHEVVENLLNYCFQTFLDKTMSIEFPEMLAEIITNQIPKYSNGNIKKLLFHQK
# Outline: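 Antagonist-mode qHTS: compound titrations added to GRE-bla HeLa cells, then dexamethasone 2 nM final; 18 h, 37 C. CCF4 FRET fluorescence normalized to dexamethasone and DMSO; IC50 from Hill fit.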
# [4] = qHTS assay for small molecule antagonists of peroxisome proliferator-activated receptor delta signaling (AID 588535); details: HEK293T PPARd-UAS-bla, beta-lactamase FRET ratio, 18 h; 460 nm channel;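 further: cells co-treated with a PPAR-delta agonist as stimulator during compound exposure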
# Outline: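 Antagonist-mode qHTS using GeneBLAzer PPAR-delta-UAS-bla HEK293T cells; compound exposure 18 hrs at 37 C over a titration. Ratiometric CCF4 fluorescence at 460/530 nm; concentration-response points fitted to the Hill equation.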
# [5] = qHTS for Inhibitors of ATXN expression: Validation (AID 588378; active means well fitted curve in the direction sought with a large enough effect; an effect the other way counts as inactive or inconclusive; further: nearly all actives have a fitted effect of over 75% in size; further: potency means the concentration at half of the fitted maximal effect); details: cell-based ATXN2 expression reporter assay, luminescence; series mostly up to 57.1 µM
# Outline: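 Cells: HEK293-ATXN2-FFLuc, phenol-red free DMEM, 2 h attachment. Compound pin-transfer, 24 h, 37 degrees C, 5% CO2. CellTiter-Fluor 30 min, Ex405/Em525; Bright-Glo 5 min, luminescence 2 s exposure.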
# [6] = target: Estrogen receptor (Homo sapiens) (UniProt P03372); experiment: qHTS assay for small molecule antagonists of estrogen receptor alpha signaling (AID 588513; active means well fitted curve in the direction sought with a large enough effect in the signal ratio, with a control signal flat, not every such curve was filed as active; the % refers to the signal ratio); details: ER-alpha-UAS-bla HEK293, beta-lactamase ratio, antagonist mode; series mostly up to 76.9 µM
# From the text: NIH Chemical Genomics Center [NCGC]
# U.S. Environmental Protection Agency [EPA]
# National Institutes of Environmental Health Sciences [NIEHS]
# National Toxicology Program [NTP]
# Estrogen receptor alpha (ER-alpha) is an important member of nuclear hormone receptors. ER-alpha plays important role in breast cancer as well as in other women's health issues. The majority of breast cancers is estrogen receptor (ER) positive and depends on estrogen for growth. There is also growing concern for some of environmental chemicals which may contribute the increasing the incidence of breast cancer. Therefore, it is important to understand the effect of environmental chemicals in ER-alpha signaling pathway.
# NCGC Assay Protocol Summary
# Using a beta-lactamase reporter-gene under control of the ER response element, a cell-based assay [ER-alpha-UAS-bla GripTiteTM cell-Based Assay from Invitrogen] was used to measure ER-alpha signaling pathway in antagonist mode. ER-alpha-UAS-bla-GripTite HEK 293 cells were used with assay medium containing 2% charcoal/dextran treated FBS, 0.1 mM NEAA and 1 mM sodium pyruvate. Cells were cultured in this assay medium overnight in the flasks before the assay. […] Library compounds were measured for their ability to inhibit the reporter gene activity. […]
# 9. Detection; Fluorescence; Envision plate reader or Acumen plate reader
# [7] = target: Bile acid receptor (Homo sapiens) (UniProt Q96RI1); experiment: qHTS assay for small molecule antagonists of farnesoid X receptor signaling (AID 588526); details: HEK293T FXR-UAS-bla, beta-lactamase ratio, antagonist mode; series mostly up to 76.7 µM
# Bile acid receptor (Homo sapiens), sequence (Q96RI1 whole entry, looked up): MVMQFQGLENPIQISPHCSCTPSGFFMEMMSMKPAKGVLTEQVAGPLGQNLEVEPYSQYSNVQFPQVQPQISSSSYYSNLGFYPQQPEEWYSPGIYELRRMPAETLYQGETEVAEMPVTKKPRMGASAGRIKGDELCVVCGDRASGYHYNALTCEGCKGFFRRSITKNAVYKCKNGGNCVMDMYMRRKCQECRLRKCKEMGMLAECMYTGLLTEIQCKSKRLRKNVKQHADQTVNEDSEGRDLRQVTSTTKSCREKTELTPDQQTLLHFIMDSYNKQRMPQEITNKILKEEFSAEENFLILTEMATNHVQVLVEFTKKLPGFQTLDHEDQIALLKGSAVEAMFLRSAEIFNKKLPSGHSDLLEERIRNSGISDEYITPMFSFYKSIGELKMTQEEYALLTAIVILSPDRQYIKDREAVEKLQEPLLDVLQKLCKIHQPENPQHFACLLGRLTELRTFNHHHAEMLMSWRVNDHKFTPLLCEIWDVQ
# Outline: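 Beta-lactamase reporter antagonist mode: HEK293T FXR-UAS-bla cells, titrated compound, CDCA stimulation, 16 h 37 C, CCF4 dye 2 h RT. Data normalized to CDCA 50 uM and DMSO; Hill-fit IC50.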
# [8] = target: Glucocorticoid receptor (Homo sapiens) (UniProt P04150); experiment: qHTS assay for small molecule agonists of glucocorticoid receptor signaling (AID 588532; active means well fitted curve in the direction sought with a large enough effect in the signal ratio, with a control signal flat; the % refers to the signal ratio); details: HeLa MMTV-bla, beta-lactamase ratio, agonist, 18 h; stronger effect = higher value; percent of dexamethasone control, DMSO zero
# Outline: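 Agonist-mode qHTS: GRE-driven beta-lactamase in HeLa cells exposed 18 h to titrated compounds (up to 92 uM), then CCF4 ratio read after 2 h at RT; Hill-fitted EC50, efficacy relative to 0.1 uM dexamethasone.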
# [9] = target: Androgen receptor (Homo sapiens) (UniProt P10275); experiment: qHTS assay for small molecule agonists of androgen receptor signaling (AID 588515; active means well fitted curve in the direction sought with a large enough effect in the signal ratio, with a control signal flat; the % refers to the signal ratio); details: AR-UAS-bla HEK293, beta-lactamase ratio, agonist 16 h; stronger effect = higher value
# Androgen receptor (Homo sapiens), sequence (P10275 whole entry, looked up): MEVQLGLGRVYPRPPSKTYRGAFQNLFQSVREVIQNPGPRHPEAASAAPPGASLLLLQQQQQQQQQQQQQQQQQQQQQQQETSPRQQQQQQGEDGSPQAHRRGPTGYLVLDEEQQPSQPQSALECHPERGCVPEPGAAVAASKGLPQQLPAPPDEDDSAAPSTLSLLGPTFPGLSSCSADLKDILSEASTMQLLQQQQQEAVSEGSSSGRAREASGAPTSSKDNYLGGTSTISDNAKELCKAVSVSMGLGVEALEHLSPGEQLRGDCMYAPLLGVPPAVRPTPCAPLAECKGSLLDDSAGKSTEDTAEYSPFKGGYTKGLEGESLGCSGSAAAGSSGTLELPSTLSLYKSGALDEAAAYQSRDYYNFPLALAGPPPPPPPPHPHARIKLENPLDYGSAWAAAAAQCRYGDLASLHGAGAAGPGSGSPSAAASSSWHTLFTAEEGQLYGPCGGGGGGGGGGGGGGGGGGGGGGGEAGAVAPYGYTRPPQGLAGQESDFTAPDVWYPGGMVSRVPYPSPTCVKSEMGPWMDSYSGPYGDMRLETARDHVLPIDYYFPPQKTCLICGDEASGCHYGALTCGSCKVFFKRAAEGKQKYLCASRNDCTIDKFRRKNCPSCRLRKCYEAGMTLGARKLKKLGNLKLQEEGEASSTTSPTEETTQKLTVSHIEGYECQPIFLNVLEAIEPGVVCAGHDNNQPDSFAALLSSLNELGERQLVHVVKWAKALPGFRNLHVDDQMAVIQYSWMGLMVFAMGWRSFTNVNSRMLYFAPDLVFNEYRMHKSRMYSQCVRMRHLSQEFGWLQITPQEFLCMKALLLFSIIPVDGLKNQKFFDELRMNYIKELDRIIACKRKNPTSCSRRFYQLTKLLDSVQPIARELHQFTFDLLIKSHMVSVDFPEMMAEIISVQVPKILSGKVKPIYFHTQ
# Outline: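 Stimulation of an AR-responsive β-lactamase reporter in GripTite HEK293 cells was measured after 16 h compound exposure at 37 °C, via CCF4 fluorescence after 2 h RT. EC50 from Hill fits, normalized to R1881 at 30 nM.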
# [10] = target: Androgen receptor (Homo sapiens) (UniProt P10275); experiment: qHTS assay for small molecule antagonists of androgen receptor signaling (AID 588516; active means well fitted curve in the direction sought with a large enough effect in the signal ratio, with a control signal flat, not every such curve was filed as active; the % refers to the signal ratio; further: potency means the concentration at half of the fitted maximal effect); details: AR-UAS-bla HEK293, beta-lactamase ratio, antagonist mode, 16 h; series mostly up to 76.8 µM
# Outline: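 HEK293 AR-UAS-bla cells, 10% dialyzed FBS medium; cpd titration + R1881 10 nM final, 16 h 37 C; CCF4 2 h RT; FRET ratio; IC50/efficacy via Hill fit.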
compound,measurement,setting,value
CN(C)CCCn1cc(C2=C(c3c[nH]c4ccccc34)C(=O)NC2=O)c2ccccc21,outcome,[1],inactive
O=C(O)CC(O)(CC(=O)O)C(=O)O,Potency,[2],inactive
same,Potency,[3],inactive
same,max response,[4],-9.3% and -1.59% and -15.8%
CN[C@H]1CC[C@@H](c2ccc(Cl)c(Cl)c2)c2ccccc21,Potency,[5],14.1 µM (active)
COC(C)=O,outcome,[6],inactive
same,Potency,[2],inactive
same,outcome,[7],inactive
same,activation,[8],-4.63% (inactive)
same,Potency,[3],inactive
same,max response,[4],27.1%
COc1ccc2[nH]c(=O)c3c(c2c1)OC(C)(C)C=C3,outcome,[1],inactive
CCCCCCCC/C=C\CCCCCCCC(=O)OC[C@@H](O)[C@H]1OC[C@H](O)[C@H]1O,Potency,[2],2 µM (active)
same,Potency,[3],inactive
same,max response,[4],-7.22%
CC(=O)C1=C(O)C=C2Oc3c(C(C)=O)c(O)c(C)c(O)c3[C@]2(C)C1=O,outcome,[1],inactive
C=Cc1ccccc1,outcome,[6],inactive
same,Potency,[2],inactive
same,max response,[4],-7.04% and -9%
CCc1ccccc1OC[C@@H](O)CN[C@H]1CCCc2ccccc21,outcome,[1],inactive
NCCCC(=O)O,Potency,[5],inactive
same,outcome,[1],inactive
COc1cc(C[C@H]2C(=O)OC[C@@H]2Cc2ccc(OC)c(OC)c2)ccc1O,outcome,[1],inactive
Cc1ccc(OC[C@H](O)[C@H](C)NC(C)C)c2c1CCC2,outcome,[1],inactive
CCCCCCCCCC(=O)O,activation,[9],-19.5% (inactive) and -1.38% (inactive)
same,Potency,[10],inactive
same,activation,[8],-0.446% (inactive)
same,Potency,[3],inactive
same,max response,[4],24%
O=S(=O)(c1ccccc1)N(CC(F)(F)F)c1ccc(C(O)(C(F)(F)F)C(F)(F)F)cc1,Potency,[2],inactive
same,Potency,[10],44.7 µM (active)
same,activation,[8],3.66% (inactive)
same,Potency,[3],39.8 µM (active)
same,max response,[4],-29.6%
CN(C)Cc1ccccc1,activation,[9],-4.67% (inactive)
same,activation,[8],-2.09% (inactive)
same,Potency,[3],inactive
same,max response,[4],-30.1%
CC(=O)S[C@@H]1CC2=CC(=O)CC[C@]2(C)[C@H]2CC[C@@]3(C)[C@@H](CC[C@@]34CCC(=O)O4)[C@H]12,Potency,[2],inactive
same,activation,[8],-13.6% (inactive)
